Hits are enriched below; roughly 0.9% of the tested compounds scored in any of these assays.
CDC25B-CDK2 inh – human CDC25B-CDK2/CyclinA binding inhibition; P30305+P24941; HTRF CDC25B-CDK2/CyclinA binding, anti-His/anti-Flag; stronger effect = higher value; z-score (concentration not given with the values); 94,000 compounds, 0.72% hits; AID 1259370; in the data active means z-score above about 3.2
HIV TAR-Tat – HIV-1 TAR-Tat binding disruption; 100,000 compounds, 0.6% hits; z-score (concentration not given with the values); HIV-1 TAR RNA, Tat peptide displacement FRET; stronger effect = higher value; AID 1259389; active means z-score of 3 or more in at least 2 runs
Of the large screens only hits and unclear results are named; the others gave an inactive call.

CCCCN1C(=O)C(O)(CC(=O)c2ccccc2)c2ccccc21 (centres undefined)	CDC25B-CDK2 inh 12
Cc1c2c(=O)n(-c3nc4ccccc4s3)nc-2cc(O)n1CCc1c[nH]c2ccccc12	HIV TAR-Tat 9.19
CCc1ccc(N2CSC3=C(C#N)C(c4cccc(F)c4)CC(=O)N3C2)cc1 (centres undefined)	CDC25B-CDK2 inh 5.18
CCOc1ccc(C(=O)OCc2cc(=O)n3nc(CCOC)sc3n2)cc1	none (no result: CDC25B-CDK2 inh)
COc1ccc(Oc2ccc([N+](=O)[O-])c3nonc23)cc1	CDC25B-CDK2 inh 11.6 (no result: HIV TAR-Tat)
CCc1nn(CC(=O)NC2CCCc3ccccc32)c(=O)c2cc3sccc3n12 (centres undefined)	none
COc1ccc(N2CSC3=C(C#N)C(c4ccc(SC)cc4)CC(=O)N3C2)cc1 (centres undefined)	none
CCOc1ccc(-c2nc(-c3ccc(C)cc3)no2)cc1	none
O=C(Nc1ccc(F)cc1F)NC1CCN(c2nc3ccccc3s2)CC1	none
C[C@](N)(Cc1ccc(O)cc1)C(=O)O	none (no result: HIV TAR-Tat)
O=C(O)C1C2C=CC(O2)C1C(=O)NCc1cccc(Cl)c1 (centres undefined)	none (no result: HIV TAR-Tat)
COc1cccc([C@@H]2Nc3ccc(C(=O)O)cc3[C@@H]3C=CC[C@@H]32)c1	HIV TAR-Tat 13.7
O=C(CN1C(=O)c2cccnc2Sc2ccccc21)Nc1ccc2c(c1)OCCO2	none (no result: CDC25B-CDK2 inh)
Cc1c2c(=O)n(-c3nc4ccccc4s3)nc-2cc(O)n1CCc1cnc[nH]1	HIV TAR-Tat 26.4
CCc1ccc2[nH]c(C)c(CN3CCN(C)CC3)c(=O)c2c1	none
O=C1c2ccccc2-c2onc3c(N4CCN(c5ccccc5F)CC4)cc(NCCO)c1c23	none
CCSc1ncc(Cl)c(C(=O)Nc2nnc(C(C)C)s2)n1	none
Cc1ccc(NS(=O)(=O)c2c(C)nc3sc(C)c(C)n3c2=O)cc1F	none (no result: CDC25B-CDK2 inh)
O=C(C1CCCN(c2ncnc3c2nc2n3CCCCC2)C1)N(Cc1ccco1)C1CCCCC1 (centres undefined)	none (no result: CDC25B-CDK2 inh)
Cc1nc2c(c(C)c1CCC(=O)NCCC(C)C)c(=O)n(C)c(=O)n2C	none
CCOc1ccc(S(=O)(=O)Nc2ccc3c(c2)N(S(=O)(=O)c2ccccc2)CCC3)cc1	none (no result: CDC25B-CDK2 inh)
Cc1cccc(-n2cc(-c3ccccc3)c3c(NC4CC4)ncnc32)c1	none
N#CC1=C2SCN(CCc3ccccc3)CN2C(=O)CC1c1cccs1 (centres undefined)	CDC25B-CDK2 inh 3.74
CC(C)N1CCn2c(nc3cc(NC(=O)C(C)(C)C)ccc32)C1	none
CCOC(=O)C1CCCN(C(=O)c2sc3nc4n(c(=O)c3c2C)CCCCC4)C1 (centres undefined)	none (no result: CDC25B-CDK2 inh)
CCC(C)Cn1c(C)c2c(=O)n(-c3nc4ccccc4s3)[nH]c2cc1=O (centres undefined)	none
O=C(c1ccc(Br)cc1)C(O)c1c[nH]c2ccccc12 (centres undefined)	none
N#CCCN(Cc1ccco1)S(=O)(=O)c1cccc2nsnc12	none (no result: HIV TAR-Tat)
Cc1cc(C)cc(OCC(=O)Nc2nc(-c3ccc(Br)o3)ns2)c1	none
O=C(NCc1ccc2c(c1)OCO2)c1ccc(NC2=NC3CS(=O)(=O)CC3S2)cc1 (centres undefined)	none (no result: HIV TAR-Tat)
N#CC1=C2SCN(C3CCCC3)CN2C(=O)CC1c1ccc(F)cc1 (centres undefined)	CDC25B-CDK2 inh 4.01
CC1=C(OC(=O)c2c(Cl)cccc2Cl)C(=O)CC1	none (no result: HIV TAR-Tat)
O=C(c1ccc2c(c1)C(=O)c1ccccc1-2)c1ccccc1Br	none (no result: HIV TAR-Tat)
COC(=O)c1ccc2c(c1)C1C=CCC1[C@@H](c1ccc(C(=O)O)cc1)N2 (some centres undefined)	HIV TAR-Tat 7.4
COc1ccc(-c2cc(-c3cccnc3)c(C#N)c(N)n2)cc1	HIV TAR-Tat 3.2
O=C1CC(c2ccco2)Cc2[nH]c(=O)c(-c3nc(-c4ccccc4)cs3)cc21 (centres undefined)	CDC25B-CDK2 inh 16.8
Cc1c(C2CCN(S(=O)(=O)c3cn(C)cn3)CC2)c2ccccc2n1Cc1ccc(F)cc1	none (no result: CDC25B-CDK2 inh)
CCOC(=O)C1=NOC2C(=O)N(c3ccc(C)cc3)C(=O)C12 (centres undefined)	none
NC(=O)CN1C(=O)C(O)(CC(=O)c2ccc(F)cc2)c2ccccc21 (centres undefined)	CDC25B-CDK2 inh 16
COc1cc2c(cc1OC)n(CC(=O)NC(C)c1ccc3c(c1)OCCO3)n1c(C)cc(=O)nc21 (centres undefined)	none
CCc1ccc(-n2nnnc2SCC(=O)NCCSCc2ccco2)cc1	none (no result: HIV TAR-Tat)
CSc1cccc(NC(=O)CSc2nc(-c3ccc(Cl)cc3)nc3cc(=O)[nH]n23)c1	HIV TAR-Tat 18.1 (no result: CDC25B-CDK2 inh)
CC1(C)CC(=O)C2=C(C1)OC1=C(C(=O)CC(C)(C)C1)C2c1ccc(C#N)cc1	none (no result: HIV TAR-Tat)
CCc1ccc(C2Nc3ccc(C(=O)O)cc3C3C=CCC32)cc1 (centres undefined)	none (no result: HIV TAR-Tat)
CCOc1ccccc1NC(=O)N1c2ccccc2NC2=C(C(=O)CCC2)C1c1cccs1 (centres undefined)	HIV TAR-Tat 21.1 (no result: CDC25B-CDK2 inh)
O=C1c2cc([N+](=O)[O-])ccc2-c2ccc([N+](=O)[O-])cc21	none (no result: HIV TAR-Tat)
O=C(O)c1ccc2nc(-c3ccco3)c(-c3ccco3)nc2c1	HIV TAR-Tat 51.4 (no result: CDC25B-CDK2 inh)
CC(C)Cc1nnc2sc(NC(=O)c3ccco3)nn12	HIV TAR-Tat 11.5
COc1cc(C2CC(c3c(O)n(C)c(=O)n(C)c3=O)=Nc3ccccc3S2)ccc1O (centres undefined)	none
CCN1C(=O)c2cc(C(=O)N3CCN(C)CC3)nn2CC1(C)C(=O)NC1CCCC1 (centres undefined)	none (no result: CDC25B-CDK2 inh)
CC(=O)Oc1ccc2c(=O)c(Oc3cc(C)cc(C)c3)c(C(F)(F)F)oc2c1	none
Cc1ccc(C)n1-c1sccc1C(=O)NN	none (no result: HIV TAR-Tat)
CCN1CCN(c2cc(NCCO)c3c4c(onc24)-c2ccccc2C3=O)CC1	HIV TAR-Tat 15.3
Cc1c(NCC(=O)N(c2ccccc2)C2CCCCC2)cccc1[N+](=O)[O-]	none (no result: HIV TAR-Tat)
Cc1cccc(N2CCN(c3cc(C(=O)O)c4cc(N)ccc4n3)CC2C)c1 (centres undefined)	HIV TAR-Tat 6.5 (no result: CDC25B-CDK2 inh)
COc1cc(CN2CCN(C3CCCCCC3)CC2)cc(OC)c1OC	none (no result: HIV TAR-Tat)
Brc1ccc(C(c2c[nH]c3ccccc23)c2c[nH]c3ccccc23)s1	CDC25B-CDK2 inh 16 (no result: HIV TAR-Tat)
CSc1cccc(NC(=O)CSc2nc(-c3ccc4c(c3)OCO4)nc3cc(=O)[nH]n23)c1	HIV TAR-Tat 22 (no result: CDC25B-CDK2 inh)
O=c1cc2nc(-c3cccc(F)c3)nc(SCCCOc3ccccc3)n2[nH]1	none (no result: CDC25B-CDK2 inh)
C=C(C)/C=C1/C=CC(=O)C(C)=C1	HIV TAR-Tat 4.55 (no result: CDC25B-CDK2 inh)
CCCCN(CC)c1nc(-c2ccco2)c2c(c1C#N)CC(C)(C)OC2	none
C=CCOc1ccc(C2C3=C(CC(C)(C)CC3=O)NC3=C2C(=O)CC(C)(C)C3)cc1	none
Cc1ccc(CNC(=O)c2cnc(N(C)C)nc2)o1	none (no result: CDC25B-CDK2 inh)
CC(C)COc1ccc2c(c1)c1c3n2CCNC3CCC1 (centres undefined)	none (no result: HIV TAR-Tat)
Nc1ccc2nc(SCC(=O)c3ccc(-c4ccccc4)cc3)sc2c1	CDC25B-CDK2 inh 17 (no result: HIV TAR-Tat)
Cc1c2c(=O)n(-c3ccccc3)[nH]c2cc(=O)n1Cc1ccco1	HIV TAR-Tat 9.62
COc1ccc(NC(=O)NC(C)c2c(-n3cccc3)sc3c2CCCC3)cc1OC (centres undefined)	CDC25B-CDK2 inh 11
CC1CC(C)CN(S(=O)(=O)N2CCCC(C(=O)NCCN(C)C)C2)C1 (centres undefined)	none (no result: CDC25B-CDK2 inh)

Screening data (PubChem)
